Source: PubChem BioAssay (EPA / NIEHS)
Where “and” joins values, the source holds several entries; their conditions need not be identical. Equal entries are not always repeated. More than one record can exist for a structure, and the calls need not agree. Calls of active or inactive are those of the source. The calls were made as follows: active = hit-call score of the fitted dose curve at least 0.9, where 1 is the maximum; inactive = score below 0.9.

Key:
[1] = target: CCAAT/enhancer-binding protein beta (Homo sapiens) (UniProt P17676); assay: ATG_C_EBP_CIS: Attagene CIS-FACTORIAL HepG2 Assay for human CCAAT/Enhancer Binding Protein (C/EBP) beta (AID 2282927); details: HepG2 Attagene cis-factorial transcription factor reporter; actives raise or lower the signal
How it was run: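 Following a 24 h incubation with test chemical, transfected HepG2 cells yielded RNA whose reporter transcripts were quantified by RT-PCR and fluorescent capillary electrophoresis, with DMSO serving as baseline for bidirectional fitting.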

[2] = ATG_DR4_LXR_CIS: Attagene CIS-FACTORIAL HepG2 Assay for human Liver X Receptor (LXR), DR4 submotif (AID 2282929); details: HepG2 Attagene DR4 cis-reporter, mRNA transcription; AC50: actives raise or lower the signal unless noted; outcome: actives raise or lower the signal unless noted
How it was run: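 Measures endogenous transcription factor activity via a DR4-driven reporter transcript in human HepG2 cells. Compounds incubated 24 h; mRNA quantified by RT-PCR and capillary electrophoresis, analysed as gain or loss of signal versus DMSO.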

[3] = target: Aryl hydrocarbon receptor (Homo sapiens) (UniProt P35869); assay: ATG_Ahr_CIS: Attagene CIS-FACTORIAL HepG2 Assay for human Aryl Hydrocarbon Receptor (Ahr) (AID 2282930); details: HepG2 AhR cis-factorial reporter transcription; actives raise or lower the signal
How it was run: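 Values derive from bidirectional fitting against DMSO negative control. Underlying signal: cis-element reporter mRNA in transiently transfected HepG2, harvested 24 h post-dose and measured by RT-PCR plus capillary electrophoresis.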

[4] = ATG_AP_1_CIS: Attagene CIS-FACTORIAL HepG2 Assay for human Activator Protein 1 (AP-1) (AID 2282931); details: HepG2 Attagene cis-factorial AP-1 reporter mRNA; actives raise or lower the signal
How it was run: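 Bidirectional concentration-response fitting against DMSO controls. Underlying signal: reporter mRNA from cis-promoter constructs in transiently transfected HepG2, measured after 24 h by RT-PCR and capillary electrophoresis.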

[5] = ATG_AP_2_CIS: Attagene CIS-FACTORIAL HepG2 Assay for human Activator Protein 2 (AP-2) (AID 2282932); details: HepG2 AP-2 cis-reporter, Attagene transcription factor profiling; AC50: actives raise or lower the signal unless noted; outcome: actives raise or lower the signal unless noted
How it was run: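 Cells (HepG2) transfected with promoter-driven reporter constructs, treated 24 h. Total RNA reverse-transcribed, reporter cDNA PCR-amplified, FAM-labelled by primer extension, digested, resolved by capillary electrophoresis. Activity fitted both directions versus DMSO.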

[6] = ATG_BRE_CIS: Attagene CIS-FACTORIAL HepG2 Assay for human Bone Morphogenetic Protein (BMP) Response Element (BRE) (AID 2282933); details: HepG2 BMP response element reporter, Attagene transcription factor profiling; actives raise or lower the signal
How it was run: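 Multiplexed cis-reporter assay, HepG2, 24 h exposure. mRNA from reporter units quantified via RT-PCR/CE; DMSO baseline; bidirectional curve fit.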

[7] = target: Retinoic acid receptor alpha (Homo sapiens) (UniProt P10276); assay: ATG_DR5_RAR_CIS: Attagene CIS-FACTORIAL HepG2 Assay for human Retinoic Acid Receptor Alpha (RARE), DR5 submotif (AID 2282934); details: HepG2 Attagene cis-factorial RARE DR5 reporter, mRNA; actives raise or lower the signal
How it was run: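 Endpoint fitted in both directions relative to DMSO as negative control. It reflects DR5 cis-element reporter mRNA induction in transiently transfected HepG2 cells, measured 24 h after dosing through RT-PCR and fluorescent capillary electrophoresis.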

[8] = target: Transcription factor E2F1 (Homo sapiens) (UniProt Q01094); assay: ATG_E2F_CIS: Attagene CIS-FACTORIAL HepG2 Assay for human E2F Transcription Factor 1 (AID 2282935); details: HepG2 Attagene cis-reporter, E2F reporter RNA transcripts; actives raise or lower the signal
How it was run: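 First, HepG2 cells were transfected with reporter transcription units. Next, they were dosed for 24 h. Then RNA was isolated, converted to cDNA, PCR-amplified, FAM-labeled, HpaI-digested and analyzed by capillary electrophoresis.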

[9] = ATG_E_Box_CIS: Attagene CIS-FACTORIAL HepG2 Assay for human Enhancer Box (E-box) (AID 2282936); details: HepG2 E-box cis-reporter transcription, actives raise or lower the signal
How it was run: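 Endogenous transcription factor activity was sensed in human HepG2 liver cells through transfected cis-promoter reporter units. After 24 h of dosing, total RNA was reverse-transcribed and reporter cDNA resolved by capillary electrophoresis.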

[10] = ATG_M_61_CIS: Attagene CIS-FACTORIAL HepG2 Assay for M61 Transcription Factor (Internal Marker) (AID 2282937); details: HepG2 Attagene CIS-FACTORIAL M61 internal marker reporter; actives raise or lower the signal
How it was run: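 Fluorescence from labelled cDNA fragments, separated by capillary electrophoresis, quantifies reporter induction. HepG2 cells bearing transiently transfected cis-promoter MRTUs were incubated with test chemical for 24 h; DMSO defined baseline for gain/loss fitting.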

[11] = ATG_EGR_CIS: Attagene CIS-FACTORIAL HepG2 Assay for human Early Growth Response 1 (EGR1) (AID 2282938); details: HepG2 Attagene CIS-FACTORIAL EGR reporter mRNA; actives raise or lower the signal
How it was run: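 Cell-based multiplex transcription assay: HepG2 carrying transfected cis-element reporter units, 24 h chemical treatment. Fluorescence from capillary electrophoresis of RT-PCR products gives mRNA levels; fitting is bidirectional relative to DMSO.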

[12] = ATG_M_19_CIS: Attagene CIS-FACTORIAL HepG2 Assay for M19 Transcription Factor (Internal Marker) (AID 2282939); details: HepG2 Attagene CIS-FACTORIAL M19 internal marker reporter; actives raise or lower the signal
How it was run: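 Signals come from fluorescence of labelled reporter-specific PCR fragments resolved by capillary electrophoresis, following 24 h treatment of HepG2 cells transfected with cis-promoter reporter units; activity was fitted in both directions relative to DMSO.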

[13] = ATG_ERE_CIS: Attagene CIS-FACTORIAL HepG2 Assay for Estrogen Response Element (ERE) (AID 2282940); details: HepG2 ERE cis-reporter, Attagene RNA transcript; actives raise or lower the signal
How it was run: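 Fluorescence of capillary-separated, FAM-labelled reporter cDNA fragments indicates reporter mRNA levels in HepG2 cells exposed to chemicals for 24 h. Transient transfection with cis-regulated units; data fitted in both directions against DMSO.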

[14] = ATG_Ets_CIS: Attagene CIS-FACTORIAL HepG2 Assay for human Erythroblast Transformation Specific (ETS) (AID 2282941); details: HepG2 ETS cis-reporter transcription; AC50: actives raise or lower the signal unless noted; outcome: actives raise or lower the signal unless noted
How it was run: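 RT-PCR/capillary electrophoresis fluorescence read-out of reporter mRNA; HepG2 transient multi-reporter transfection; 24 h compound exposure; gain or loss of signal fitted bidirectionally relative to DMSO.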

[15] = target: Hepatocyte nuclear factor 3-beta (Homo sapiens) (UniProt Q9Y261); assay: ATG_FoxA2_CIS: Attagene CIS-FACTORIAL HepG2 Assay for human Forkhead box A2 (FOXA2) (AID 2282942); details: HepG2 cis-reporter transcription factor activity, 24 h; actives raise or lower the signal
How it was run: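 In transiently transfected human HepG2 cells, promoter-driven reporter mRNA levels after 24 h chemical exposure are determined via RT-PCR with capillary electrophoresis. DMSO serves as baseline for bidirectional fitting.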

[16] = ATG_FoxO_CIS: Attagene CIS-FACTORIAL HepG2 Assay for human Forkhead box O (FoxO) (AID 2282943); details: HepG2 Attagene cis-reporter, FoxO element, mRNA; actives raise or lower the signal
How it was run: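 Values reflect reporter mRNA induction or loss in HepG2 cells 24 h post-dosing, fitted bidirectionally with DMSO as negative control and baseline. Detection used RT-PCR and fluorescence capillary electrophoresis.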

[17] = ATG_GATA_CIS: Attagene CIS-FACTORIAL HepG2 Assay for human GATA Binding Protein (AID 2282944); details: HepG2 GATA cis-element reporter, Attagene multiplex mRNA; actives raise or lower the signal
How it was run: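 After transfecting HepG2 cells with multiple cis-regulated reporter units, chemicals are dosed for 24 h; isolated RNA undergoes RT-PCR and fluorescent labeling before capillary electrophoresis, with activity expressed against DMSO.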

[18] = ATG_GLI_CIS: Attagene CIS-FACTORIAL HepG2 Assay for human Zinc Finger Protein GLI1 (AID 2282945); details: HepG2, Attagene cis-factorial reporter mRNA, GLI element; actives raise or lower the signal
How it was run: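 HepG2 cells transiently transfected with cis-promoter multiplexed reporter units report endogenous transcription factor activity. After 24 h chemical exposure, reporter mRNA was quantified by RT-PCR, 6-FAM labelling, HpaI digestion and capillary electrophoresis, with bidirectional fitting against DMSO.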

[19] = target: Bile acid receptor (Homo sapiens) (UniProt Q96RI1); assay: ATG_IR1_CIS: Attagene CIS-FACTORIAL HepG2 Assay for human Nuclear Receptor Subfamily 1 Group H Member 4 (NR1H4), IR1 submotif (AID 2282946); details: IR1 reporter transcription, actives raise or lower the signal
How it was run: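 Readout: reporter transcript levels by RT-PCR with fluorescent capillary electrophoresis, from HepG2 cells transiently transfected with multiplexed cis-regulated reporters and dosed 24 h. Gain- or loss-of-signal fitted versus DMSO negative control.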

[20] = ATG_CMV_CIS: Attagene CIS-FACTORIAL HepG2 Assay for human CMV (Internal Marker) (AID 2282928); details: HepG2 CMV promoter reporter, transcription factor profiling; actives raise or lower the signal;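 also: endpoint acts as a background internal control marker rather than a target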
How it was run: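 Readout: fluorescent reporter cDNA fragments separated by capillary electrophoresis after RT-PCR and HpaI cut. Cells: HepG2 carrying transfected cis-promoter reporter constructs, dosed 24 h. Endpoint serves as background internal-marker control, fit bidirectionally versus DMSO.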

Measured: AC50

Sequence of Transcription factor E2F1 (Homo sapiens) (Q01094 whole entry, looked up): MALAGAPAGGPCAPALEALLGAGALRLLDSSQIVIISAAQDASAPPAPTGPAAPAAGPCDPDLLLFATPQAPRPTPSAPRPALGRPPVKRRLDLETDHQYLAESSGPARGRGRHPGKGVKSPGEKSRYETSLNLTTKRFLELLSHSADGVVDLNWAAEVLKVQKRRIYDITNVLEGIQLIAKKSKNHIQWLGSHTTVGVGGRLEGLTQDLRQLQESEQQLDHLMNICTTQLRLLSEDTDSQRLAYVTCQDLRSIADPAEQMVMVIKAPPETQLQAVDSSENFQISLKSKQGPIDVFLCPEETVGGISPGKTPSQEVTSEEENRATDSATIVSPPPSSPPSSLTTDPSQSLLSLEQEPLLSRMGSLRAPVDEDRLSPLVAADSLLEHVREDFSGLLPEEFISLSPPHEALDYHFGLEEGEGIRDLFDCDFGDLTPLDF
Sequence of Retinoic acid receptor alpha (Homo sapiens) (P10276 whole entry, looked up): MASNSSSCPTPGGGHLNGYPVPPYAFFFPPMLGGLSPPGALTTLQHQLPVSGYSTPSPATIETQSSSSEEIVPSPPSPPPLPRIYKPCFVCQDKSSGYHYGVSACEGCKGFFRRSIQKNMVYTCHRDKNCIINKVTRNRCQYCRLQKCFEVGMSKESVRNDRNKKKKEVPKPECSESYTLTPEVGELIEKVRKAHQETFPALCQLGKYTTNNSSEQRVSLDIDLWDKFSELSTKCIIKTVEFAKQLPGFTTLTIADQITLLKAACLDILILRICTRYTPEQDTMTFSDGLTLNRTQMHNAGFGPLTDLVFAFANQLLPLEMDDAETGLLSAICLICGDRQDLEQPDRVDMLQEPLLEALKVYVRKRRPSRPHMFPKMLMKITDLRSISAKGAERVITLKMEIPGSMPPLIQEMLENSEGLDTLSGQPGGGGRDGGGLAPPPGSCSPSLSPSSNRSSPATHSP
Sequence of Hepatocyte nuclear factor 3-beta (Homo sapiens) (Q9Y261 whole entry, looked up): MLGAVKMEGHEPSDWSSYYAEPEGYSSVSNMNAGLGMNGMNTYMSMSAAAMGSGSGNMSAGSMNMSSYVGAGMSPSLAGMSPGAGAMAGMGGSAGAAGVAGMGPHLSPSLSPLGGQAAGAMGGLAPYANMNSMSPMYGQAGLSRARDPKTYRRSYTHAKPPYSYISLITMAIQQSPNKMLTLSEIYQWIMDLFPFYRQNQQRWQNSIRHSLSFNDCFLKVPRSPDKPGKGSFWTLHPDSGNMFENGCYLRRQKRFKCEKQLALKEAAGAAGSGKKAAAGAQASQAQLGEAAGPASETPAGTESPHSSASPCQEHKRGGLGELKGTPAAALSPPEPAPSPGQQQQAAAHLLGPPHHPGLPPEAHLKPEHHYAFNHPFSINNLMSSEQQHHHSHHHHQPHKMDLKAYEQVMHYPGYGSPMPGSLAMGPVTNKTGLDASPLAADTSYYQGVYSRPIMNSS
Sequence of Bile acid receptor (Homo sapiens) (Q96RI1 whole entry, looked up): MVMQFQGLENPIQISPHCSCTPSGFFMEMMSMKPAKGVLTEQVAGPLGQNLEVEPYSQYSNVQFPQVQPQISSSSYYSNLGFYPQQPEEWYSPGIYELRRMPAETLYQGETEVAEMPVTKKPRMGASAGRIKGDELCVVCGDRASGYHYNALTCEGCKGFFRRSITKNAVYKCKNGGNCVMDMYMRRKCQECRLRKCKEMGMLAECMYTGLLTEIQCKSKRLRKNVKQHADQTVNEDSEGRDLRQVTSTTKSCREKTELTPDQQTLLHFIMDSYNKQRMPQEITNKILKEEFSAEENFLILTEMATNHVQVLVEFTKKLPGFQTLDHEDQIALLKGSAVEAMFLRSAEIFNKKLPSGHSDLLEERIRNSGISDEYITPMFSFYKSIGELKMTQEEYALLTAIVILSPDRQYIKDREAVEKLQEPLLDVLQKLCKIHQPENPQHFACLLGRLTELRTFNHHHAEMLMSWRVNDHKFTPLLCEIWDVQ
Sequence of CCAAT/enhancer-binding protein beta (Homo sapiens) (P17676 whole entry, looked up): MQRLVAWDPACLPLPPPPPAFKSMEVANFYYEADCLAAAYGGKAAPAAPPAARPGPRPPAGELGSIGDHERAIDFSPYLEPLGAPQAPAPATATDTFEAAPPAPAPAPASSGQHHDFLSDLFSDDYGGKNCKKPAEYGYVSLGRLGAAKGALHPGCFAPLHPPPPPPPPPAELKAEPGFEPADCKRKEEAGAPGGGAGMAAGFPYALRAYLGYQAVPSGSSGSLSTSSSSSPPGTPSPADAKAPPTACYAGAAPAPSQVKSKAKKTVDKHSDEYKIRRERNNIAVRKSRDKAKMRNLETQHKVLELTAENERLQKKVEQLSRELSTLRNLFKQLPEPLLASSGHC
Sequence of Aryl hydrocarbon receptor (Homo sapiens) (P35869 whole entry, looked up): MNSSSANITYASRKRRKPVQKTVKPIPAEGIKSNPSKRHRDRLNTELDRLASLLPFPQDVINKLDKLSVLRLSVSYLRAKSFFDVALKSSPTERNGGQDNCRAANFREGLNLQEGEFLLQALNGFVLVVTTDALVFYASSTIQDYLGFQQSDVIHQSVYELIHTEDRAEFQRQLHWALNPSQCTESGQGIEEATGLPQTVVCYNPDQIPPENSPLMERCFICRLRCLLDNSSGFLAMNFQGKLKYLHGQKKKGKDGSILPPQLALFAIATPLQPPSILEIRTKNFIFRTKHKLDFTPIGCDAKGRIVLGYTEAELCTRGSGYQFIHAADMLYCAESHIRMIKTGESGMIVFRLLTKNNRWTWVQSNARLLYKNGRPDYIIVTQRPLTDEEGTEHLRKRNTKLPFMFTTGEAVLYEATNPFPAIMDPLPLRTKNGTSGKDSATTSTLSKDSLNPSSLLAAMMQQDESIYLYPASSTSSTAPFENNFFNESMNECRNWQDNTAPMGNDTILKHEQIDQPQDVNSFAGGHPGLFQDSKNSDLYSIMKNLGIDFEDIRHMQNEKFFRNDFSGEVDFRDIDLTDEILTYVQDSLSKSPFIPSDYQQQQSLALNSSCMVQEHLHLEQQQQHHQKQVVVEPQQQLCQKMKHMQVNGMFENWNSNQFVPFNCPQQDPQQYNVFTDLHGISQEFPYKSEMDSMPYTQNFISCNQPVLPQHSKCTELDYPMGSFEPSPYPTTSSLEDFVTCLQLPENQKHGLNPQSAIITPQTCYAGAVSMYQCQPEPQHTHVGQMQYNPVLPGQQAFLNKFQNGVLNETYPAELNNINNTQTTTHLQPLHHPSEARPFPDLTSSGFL

NNc1nc(-c2ccc([N+](=O)[O-])cc2)cs1
active: [4] 10.6 µM | [6] 18.3 µM
not listed: [20]
inactive: all other assays above

Oc1ccc(Cc2ccccc2O)cc1
active: [13] 7.8 µM
not listed: [3] | [5] | [7] | [14]
inactive: all other assays above

O=C1NS(=O)(=O)c2ccccc21
not listed: [3] | [5] | [13] | [18] | [19]
inactive: all other assays above

CCCCCCCCCCCCOC(=O)c1cc(O)c(O)c(O)c1
active: [2] 6.4 µM | [4] 11.1 µM | [9] 2.92 µM
not listed: [3] | [10] | [20]
inactive: all other assays above

CCCCCCCCCC=CCC1CC(=O)OC1=O (stereo not drawn)
active: [20] 66.8 µM
not listed: [3] | [5] | [7] | [13] | [16]
inactive: all other assays above

CC(C)CCOCCC(C)C
active: [13] 26.8 µM
not listed: [5] | [20]
inactive: all other assays above

O=S(=O)(O)c1ccc2cc(O)ccc2c1
not listed: [1] | [3] | [5] | [13] | [14] | [18] | [19]
inactive: all other assays above

O=C(CC(=O)C(F)(F)C(F)(F)C(F)(F)F)c1cccs1
inactive: [2] inactive [setting not given] | [5] inactive [setting not given] | [6] | [8] | [9] | [11] | [12] | [13] | [15] | [17] | [18] | [19]
active: [20] 50 µM | [4] 35.2 µM and 42 µM | [14] 12.1 µM [setting not given]
